# Reference: the antibiotic and cytotoxicity screens of Wong et al. (2023)
# In all, about 39,000 compounds went through this assay and about 3,300 (8.5%) were called active. The sample holds actives, similar compounds and a random draw of the others, so the mix is not that of the screen.
# System: HepG2
# Test: cytotoxicity call (relative viability < 0.9)
# Settings: 10 µM
row,Compound,cytotoxicity call
1,O=C(NCC(F)(F)F)[C@@H]1c2ccccc2C(=O)N(Cc2cc(C(F)(F)F)cc(C(F)(F)F)c2)[C@H]1c1ccc(CO)cc1,inactive
2,C/C1=C2/[N]([Co+][OH])[C@H]([C@H](CC(N)=O)[C@@]2(C)CCC(=O)NC[C@@H](C)OP(=O)(O)O[C@H]2[C@@H](O)[C@@H](n3cnc4cc(C)c(C)cc43)O[C@@H]2CO)[C@]2(C)N=C(/C(C)=C3N=C(/C=C4N=C1[C@@H](CCC(N)=O)C/4(C)C)[C@@H](CCC(N)=O)[C@]\3(C)CC(N)=O)[C@@H](CCC(N)=O)[C@]2(C)CC(N)=O,active
3,COc1ccc(S(=O)(=O)N[C@H]2CC[C@@H](CC(=O)N3CCN(c4ccccc4)CC3)O[C@H]2CO)cc1,inactive
4,CCC(CCC(C)C1CCC2C3CCC4CC(O)CCC4(C)C3CCC12C)C(C)C (stereo unspecified),inactive
5,NCCNc1cccc2ccccc12,inactive
6,C[C@@H]1CN([C@@H](C)CO)C(=O)c2cc(NC(=O)CCCCCC(=O)Nc3ccccc3N)ccc2O[C@@H](C)CCCCO[C@@H]1CN(C)S(=O)(=O)c1ccc(Cl)cc1,inactive
7,CN(C)CCCNC(=O)C[C@@H]1CC[C@H]2[C@@H](COc3ccc(NS(C)(=O)=O)cc3C(=O)N2C)O1,inactive
8,COc1ccc2c3c([nH]c2c1)[C@@H](CO)N(C[C@]13CCN(CC1)C(=O)CN(C)C)S(=O)(=O)C,inactive
9,C[C@@H]1CN([C@@H](C)CO)C(=O)c2cc(NC(=O)c3ccccc3)ccc2O[C@@H](C)CCCCO[C@@H]1CN(C)CC1CCCCC1,inactive
10,COc1ccc(S(=O)(=O)Nc2ccc3c(c2)C(=O)N([C@H](C)CO)C[C@@H](C)[C@@H](CN(C)Cc2ccc(Cl)c(Cl)c2)O3)cc1,inactive
11,Cc1ccc(S(=O)(=O)N(C)C[C@@H]2Oc3cc(C#Cc4ccccc4)ccc3S(=O)(=O)N([C@H](C)CO)C[C@@H]2C)cc1,inactive
12,C[C@H]1CCCCO[C@H](CN(C)C(=O)NC2CCCCC2)[C@@H](C)CN([C@@H](C)CO)C(=O)c2cc(NC(=O)Nc3ccccc3)ccc2O1,active
13,CN(C)CCOC(c1ccc(Cl)cc1)c1ccccn1.O=C(O)C=CC(=O)O (stereo unspecified),inactive
14,C[C@@H]1CN([C@@H](C)CO)C(=O)c2cccc(NS(=O)(=O)c3ccc(Cl)cc3)c2O[C@@H]1CN(C)Cc1ccc(C(F)(F)F)cc1,active
15,C[C@@H]1CN([C@H](C)CO)C(=O)c2cccc(NC(=O)Nc3ccc(F)cc3)c2O[C@@H]1CN(C)Cc1ccc(Cl)c(Cl)c1,inactive
16,C[C@@H]1CCCCO[C@H](CN(C)S(=O)(=O)c2cccs2)[C@H](C)CN([C@H](C)CO)C(=O)c2cc(NC(=O)Cc3ccccc3)ccc2O1,inactive
17,Cc1cc(CN)cc(C)c1NC(=O)c1ccc(-c2cc(Cl)ccc2Cl)o1,active
18,CCCCOc1cc(C(=O)NCCN(CC)CC)c2ccccc2n1.Cl,inactive
19,C[C@@H]1CN([C@H](C)CO)C(=O)c2cc(NC(=O)Nc3ccc4c(c3)OCO4)ccc2O[C@H]1CN(C)Cc1ccc(-c2ccccc2)cc1,active
20,C[C@@H]1CN([C@@H](C)CO)C(=O)CCCn2cc(nn2)CO[C@@H]1CN(C)S(=O)(=O)c1ccc(-n2cccn2)cc1,inactive
21,C[C@@H]1CN([C@@H](C)CO)C(=O)Cc2cc(NC(=O)Nc3ccc(C(F)(F)F)cc3)ccc2O[C@H]1CN(C)Cc1ccc(-c2ccccc2)cc1,active

row,Compound,cytotoxicity call
1,Cn1cnc2c1c(=O)[nH]c(=O)n2C,inactive
2,C[C@@H]1CN([C@@H](C)CO)C(=O)Cc2cc(NS(C)(=O)=O)ccc2O[C@@H]1CN(C)Cc1ccc(C(=O)O)cc1,inactive
3,C[C@@H]1CN([C@@H](C)CO)C(=O)c2cc(NC(=O)CCC(F)(F)F)ccc2O[C@@H](C)CCCCO[C@@H]1CN(C)CC1CCCCC1,inactive
4,COc1ccccc1C(=O)Nc1ccc2c(c1)C(=O)N(C)[C@H]1CC[C@@H](CC(=O)NCCc3ccncc3)O[C@H]1CO2,inactive
5,"CC(C=CC1(O)C(C)=CC(=O)CC1(C)C)=CC(=O)O (mixture of isomers) [ABSCISIC ACID (cis,trans; +/-) ]",inactive
6,CCNC(=O)C[C@@H]1C=C[C@@H](NC(=O)C2CCOCC2)[C@@H](CO)O1,inactive
7,C[C@H](CO)N1C[C@H](C)[C@@H](CN(C)C(=O)Nc2ccccc2)Oc2cc(C#C[C@@H](C)O)ccc2S1(=O)=O,inactive
8,C[C@H]1CN([C@@H](C)CO)C(=O)c2cc(NC(=O)C3CC3)ccc2O[C@@H]1CN(C)C(=O)NC1CCCCC1,inactive
9,CC(C)NC(=O)N(C)C[C@@H]1Oc2ccc(NC(=O)NC3CCCCC3)cc2C(=O)N([C@@H](C)CO)C[C@@H]1C,inactive
10,COc1ccc(CN(C)C[C@@H]2OCCCC[C@H](C)Oc3ccc(NC(=O)Nc4ccc(F)cc4)cc3C(=O)N([C@H](C)CO)C[C@@H]2C)cc1,active
11,COc1ccc(S(=O)(=O)N(C)C[C@@H]2Oc3ncc(C#CC4(O)CCCC4)cc3C(=O)N([C@@H](C)CO)C[C@@H]2C)cc1,inactive
12,Cc1noc(C)c1NC(=O)Nc1ccc2c(c1)C(=O)N([C@H](C)CO)C[C@H](C)[C@H](CN(C)Cc1ccc(Cl)c(Cl)c1)O2,inactive
13,C[C@H](CO)N1C[C@H](C)[C@H](CN(C)C(=O)Nc2ccc3c(c2)OCO3)OCc2cnnn2CCCC1=O,inactive
14,CCCNC(=O)N(C)C[C@H]1Oc2cc(C#Cc3ccccn3)ccc2S(=O)(=O)N([C@H](C)CO)C[C@@H]1C,inactive
15,COc1ccc(S(=O)(=O)Nc2ccc3c(c2)C(=O)N([C@@H](C)CO)C[C@H](C)[C@H](CN(C)C(=O)Nc2ccc(C(F)(F)F)cc2)OCCCC[C@@H](C)O3)cc1,inactive
16,C[C@@H]1CCCCO[C@@H](CN(C)C(=O)c2ccccc2)[C@H](C)CN([C@@H](C)CO)C(=O)c2cc(NC(=O)Nc3ccc(F)cc3)ccc2O1,inactive
17,C[C@H](CO)N1C[C@H](C)[C@@H](CN(C)Cc2ccc(C(=O)Nc3ccccc3N)cc2)Oc2ccc(NC(=O)CCC(F)(F)F)cc2CC1=O,inactive
18,CN(C)CCCCNC(=O)[C@@H]1C[C@@H]2C(=O)N[C@@H](CCCC[N+](C)(C)C)C(=O)N2[C@@H]1c1ccc(O)cc1,inactive
19,C[C@@H]1CCCCO[C@@H](CN(C)CC2CC2)[C@@H](C)CN([C@H](C)CO)C(=O)c2cc(NC(=O)Nc3cccc4ccccc34)ccc2O1,inactive
20,CN1C(=O)c2cc(NC(=O)c3cccs3)ccc2OC[C@H]2O[C@@H](CC(=O)NCCN3CCCCC3)CC[C@@H]21,inactive
21,COc1cc2c(cc1OC)C(=O)NCC2,active

row,Compound,cytotoxicity call
1,COc1ccc(CN(C)C[C@H]2OCCCC[C@H](C)Oc3ccc(NC(=O)Nc4ccc(C(F)(F)F)cc4)cc3C(=O)N([C@H](C)CO)C[C@H]2C)cc1,active
2,C[C@@H]1CCCCO[C@@H](CN(C)C(=O)Nc2cccc3ccccc23)[C@H](C)CN([C@H](C)CO)C(=O)c2cc(NS(=O)(=O)c3ccc(F)cc3)ccc2O1,active
3,Cc1ccc(S(=O)(=O)Nc2ccc3c(c2)C(=O)N([C@@H](C)CO)C[C@@H](C)[C@@H](CN(C)C(=O)CCC(F)(F)F)OCCCC[C@@H](C)O3)cc1,inactive
4,CC1CCC2(OC1)OC1CC3C4CC=C5CC(O)CCC5(C)C4CCC3(C)C1C2C (stereo unspecified),inactive
5,COc1ccc(NC(=O)N(C)C[C@@H]2OCCCC[C@@H](C)Oc3ccc(NC(=O)Nc4ccc(F)cc4)cc3C(=O)N([C@H](C)CO)C[C@H]2C)cc1,inactive
6,C[C@@H]1CCCCO[C@@H](CN(C)C(=O)CCC(F)(F)F)[C@@H](C)CN([C@H](C)CO)C(=O)c2cc(NS(=O)(=O)c3ccc(F)cc3)ccc2O1,inactive
7,C[C@@H]1CCCCO[C@@H](CN(C)C(=O)Nc2cccc3ccccc23)[C@@H](C)CN([C@@H](C)CO)C(=O)c2cc(NC(=O)NC3CCCCC3)ccc2O1,inactive
8,Cn1c(=O)[nH]c(=O)c2[nH]cnc21,inactive
9,O=C(O)CCC(=O)N1CC(=O)Nc2ccccc21,inactive
10,C[C@@H]1CCCCO[C@@H](CN(C)C(=O)C2CCCCC2)[C@H](C)CN([C@@H](C)CO)C(=O)c2cc(NC(=O)Nc3ccc(F)cc3)ccc2O1,inactive
11,CCCN(C)C[C@H]1OCCCC[C@@H](C)Oc2ccc(NC(=O)Nc3ccc(F)cc3)cc2C(=O)N([C@H](C)CO)C[C@@H]1C,inactive
12,O=C(NO)c1cccc(C(=O)N/N=C/c2cc(I)cc(I)c2O)c1,inactive
13,C[C@H]1CN([C@@H](C)CO)C(=O)CCCn2nncc2CO[C@H]1CN(C)Cc1ccc2c(c1)OCCN2C,inactive
14,COc1ccc(CNC(=O)c2cc3c(c(-c4cccc(-c5ccc(C#N)cc5)c4)n2)[C@H](CCO)N([S@@](=O)C(C)(C)C)C3)cc1,inactive
15,C[C@@H]1CN([C@@H](C)CO)C(=O)c2c(c3ccccc3n2C)-c2ccccc2CO[C@H]1CN(C)Cc1ccccc1,active
16,C[C@@H]1CCCCO[C@@H](CN(C)S(=O)(=O)c2ccc(Cl)cc2)[C@@H](C)CN([C@H](C)CO)C(=O)c2cc(NC(=O)Cc3ccccc3)ccc2O1,inactive
17,C[C@H]1CCCCO[C@H](CN(C)C(=O)c2ccccc2)[C@@H](C)CN([C@@H](C)CO)C(=O)c2cc(NS(=O)(=O)c3ccc(Cl)cc3)ccc2O1,inactive
18,NS(=O)(=O)c1ccc(CCn2ccn(CC(=O)NCCC3=CCCCC3)c(=O)c2=O)cc1,inactive
19,C[C@@H]1CN([C@@H](C)CO)C(=O)c2cc(NS(=O)(=O)c3ccc(F)cc3)ccc2O[C@@H](C)CCCCO[C@@H]1CN(C)C(=O)Nc1cccc2ccccc12,inactive
